Assay outcomes: PubChem BioAssay, National Center for Advancing Translational Sciences (NCATS)
FMDV antiviral: High Throughput Screening for Foot and Mouth Disease Virus Antivirals; Potency, µM (doses to about 57.9 µM), for inactives: top-dose activity change, negative = inhibition, hits mostly inhibitors; FMDV antiviral cell-based qHTS; AID 1159524, 2015; 410,000 compounds, 1.2% hits; calls by dose curve; tested in HEK293T cells; note: read-out not given here; potency is the fitted concentration of half-maximal effect; nearly all actives have a fitted effect of over 45% in size
MARV entry inh: qHTS for inhibitors of binding or entry into cells for Marburg Virus; Marburg virus pseudotyped entry inhibition, cell reporter; Potency, µM (titrated, usually from 37.8 µM), for the others: top-dose activity change, negative = inhibition, hits mostly inhibitors; 300,000 compounds, 1.8% hits; AID 540276, 2011; calls by dose curve; tested in HEK293 cells; note: potency is the fitted concentration of half-maximal effect
HCV inh: qHTS Assay for Inhibitors of Hepatitis C Virus (HCV) | Huh7.5.1 HCVcc-Cre infection, luciferase reporter, 44 h | Potency, µM (doses to about 41.8 µM), inactives show at the top dose activity change, negative = inhibition, usual class: inhibitors | 340,000 compounds, 3.4% hits | AID 651820, 2012; active = well fitted inhibition curve with a large enough effect; inconclusive = small, poorly fitted or top-dose-only effect, or another doubt; inactive = no such curve, though single readings can be large or run the other way; note: potency is the fitted concentration of half-maximal effect
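Compounds are dispensed onto cells plated 4 h earlier at 1,000 per well, with HCVcc-Cre virus (about 0.5 moi) added next. Following 44 h of culture, luminescent signal is measured for 15 sec after 15 min with substrate at room temperature.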
HCMV antiviral: qHTS Assay for inhibitors of the human cytomegalovirus (HCMV); HFF cells, HCMV-luciferase reporter, 72 h; hits give low values; activity change, negative = inhibition, % at 57.5 µM; 410,000 compounds, 4.5% hits; AID 1259415, 2018; in the data active = activity change below about -60%; inconclusive = no clear call, values can overlap the other calls; inactive = above about -39%
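Cell-based, HFFs, 1000 cells/well, 16 h 37C; cpds in DMSO + HCMV-luc, MOI 1 PFU/cell; 72 h 37C; OneGlo luminescence after 5 min RT; norm. to buffer vs Salinomycin 10uM.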
LASV entry inh: qHTS for Inhibitors of binding or entry into cells for Lassa Virus; 300,000 compounds, 1.2% hits; Potency, µM (titrated, usually from 37.9 µM), inactives show top-dose activity change, negative = inhibition, most hits filed as inhibitors; AID 540256, 2011; Lassa virus pseudotype entry inhibition, cell reporter; calls by dose curve; tested in HEK293 cells; note: potency is the fitted concentration of half-maximal effect; nearly all actives have a fitted effect of over 50% in size
The depositor's hits bear a star; u = inconclusive; x = no result shown; + = active, no number; [ ] = remark or other dose. Hits are enriched below; roughly 7.9% of the tested compounds scored in any of these assays. % is set by controls: 0 for no effect and ±100 for the full control effect.

SMILES	FMDV antiviral	MARV entry inh	HCV inh	HCMV antiviral	LASV entry inh
Cc1ccc2oc(=O)c3cc(C(=O)Nc4cccc(C#N)c4)sc3c2c1	0.0%	2.2%[46.1 µM]	x	7.3	-5.1%[46.1 µM]
CC(=O)N1CCc2cc(S(=O)(=O)NC(Cc3ccccc3)C(=O)NCc3ccccc3Cl)ccc21 (stereo not drawn)	9.4%	-4.1%[46.1 µM]	x	-13.5	5.4%[46.1 µM]
CN(C1CCCCC1)S(=O)(=O)c1ccc(NC(=O)c2ccc(Br)o2)cc1	-23.1%	-13.0%	17.3%	-19.4	11.2µM*
COc1ccccc1Nc1nnc(SCC(=O)N2CCCC2)s1	44.1%	23.9%	7.0%	110.5	22.5%
Cc1cccc(C)c1NC(=O)CCC(=O)N1Cc2ccccc2Oc2ncccc21	-5.2%	x	x	12.6	2.5%[46.1 µM]
Fc1ccc2[nH]c3c(Cl)ncnc3c2c1	-26.1%	x	7.4%	7.4	x
CCC(=O)n1nc(NCc2ccccc2OC)nc1NCc1ccccc1OC	u	u	11.2µM*	-0.3	u
COc1cccc(-n2c(=O)c3c4c(sc3n(Cc3ccccc3C#N)c2=O)CCCC4)c1	-14.4%	-15.8%[46.1 µM]	x	1.5	4.2%[46.1 µM]
O=C(Nc1ccccc1)C1CCCN1C(=O)Nc1ccccc1[N+](=O)[O-] (stereo not drawn)	-11.8%	-0.3%	-13.7%	-61.5*	-6.4%
CCOCCc1nn2c(=O)cc(COC(=O)c3ccccc3NC(=O)c3ccc(C)cc3)nc2s1	26.2%	x	x	66.6	u
CCCCCCN(C(=O)CCCCCN1C(=O)NC(c2ccc(-c3ccccc3)cc2)C(C(=O)OCc2ccccc2)=C1C)C(C(=O)NCCCC)c1ccc(OCC(=O)OC)cc1 (stereo not drawn)	x	10.1%	6.8%[8.37 µM]	x	4.8%
CCn1c(NN=O)nc2ccccc21	-11.7%	u	6.31µM*	-103.3*	u
Cc1ccc(S(=O)(=O)N2CCc3cc(C(=O)NCCc4ccccc4)ccc32)cc1	-6.9%	u	x	9.0	-22.7%[46.1 µM]
CCN(C=NC1=NN(c2cccc(C(F)(F)F)c2)CC1)CC	43.1%	u	11.2µM*	-22.4	-1.8%
CCCCn1nnnc1C(CCc1ccccc1)N1CCC(n2c(=O)[nH]c3ccccc32)CC1 (stereo not drawn)	20µM*	x	x	-101.3*	x
COc1ccc(NC(=O)N2c3ccc(OC)cc3[C@@H](NC(=O)c3ccc(C)s3)[C@H](C)[C@H]2c2ccccc2)cc1	x	x	x	1.6	x
CCOC(=O)c1cc(-c2ccccc2)nc2nc(N3CCCCC3)sc12	-3.5%	14.7%	-18.7%	-4.5	-11.9%
Cc1ccc(Nc2c3c(nc4nc(-c5cccs5)nn24)CCCC3)cc1F	u	x	x	27.0	u
CCc1cccc(NC(=O)COC(=O)c2cc([N+](=O)[O-])ccc2N2CCOCC2)c1	u	u	10µM*	-4.1	u
Cc1ccc(Cn2nc3c(cc2=O)CCc2ccccc2-3)cc1	35.1%	x	14.1µM*	-10.1	x
COc1ccc(O[C@H]2C=C[C@@H](c3ccccc3)O[C@H]2COC(=O)CCC(C)=NO[C@@H]2O[C@H](COC(C)=O)[C@@H](OC(C)=O)[C@H](OC(C)=O)[C@@H]2OC(C)=O)cc1	x	-23.1%[14.2 µM]	x	x	x
COC(=O)CCC(=O)NC(=S)Nc1sc(C)c(C)c1C(N)=O	14.1%	-23.8%	1.1%	u	u
Cc1cc(Br)c(OCc2ccc(C(=O)N/N=C/c3ccc[nH]3)cc2)c(Br)c1	u	x	-3.9%	+	x
CCc1ccc(NS(=O)(=O)c2ccc3oc(=O)c4ncn(CC)c4c3c2)cc1	-12.5%	3.6%[46.1 µM]	x	0.1	5.5%[46.1 µM]
OC(COc1ccc(OCC(O)CN2CCN(Cc3ccccc3)CC2)cc1)CN1CCN(Cc2ccccc2)CC1 (stereo not drawn)	u	u	u	-17.6	u
SMILES	FMDV antiviral	MARV entry inh	HCV inh	HCMV antiviral	LASV entry inh
CC(=O)Nc1nc2c(s1)CCc1ccccc1-2	23.5%	x	u	0.0	x
COc1cc2c(cc1NC(=O)c1ccccc1C)n(C)c(=O)n2C	5.4%	u	x	8.1	u
CN1CCC(C(=O)Nc2n[nH]c3nc(-c4ccc(O)cc4)c(Br)cc23)CC1	x	x	x	x	19.9µM*
Cc1nc(C)c(-c2csc(Nc3cccc(O)c3)n2)s1	31.7%	u	25.1µM*	38.5	-16.2%
O=C(N[C@@H](Cc1ccccc1)C(=O)OCc1ccccc1)c1nc[nH]c1C(=O)N1CCNCC1	-2.7%	x	27.3%	-83.5*	x
O=C(CN1C(=O)c2ccccc2C1=O)NC1CCS(=O)(=O)C1 (stereo not drawn)	9.1%	x	x	2.4	x
Cc1cccc(NC(=O)CNC(=O)Cn2ncc(Cl)c(Cl)c2=O)c1C	22.4µM*	u	0.708µM*	x	u
